Experimental data: PubChem BioAssay (NCI)
Compounds without any hit were thinned out: in the full panel of roughly 79,000, 15% have a hit. Calls of active or inactive are those of the source. Rule as the data show it: active = growth inhibition above about 70%; inactive = the rest.

What was measured:
[1] = NCI Yeast Anticancer Drug Screen. Data for the rad50 strain (AID 155);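 also: 0% = growth of vehicle-only cultures of the same strain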; settings: S. cerevisiae rad50 strain growth inhibition, active compounds read high
Summary of the method: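 Yeast carrying a defined DNA repair defect were exposed to test compounds, and growth was compared with vehicle-treated controls to give percent inhibition.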

[2] = NCI Yeast Anticancer Drug Screen. Data for the mec2-1 strain (AID 157); settings: S. cerevisiae mec2-1 strain, active compounds read high
Summary of the method: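 Using mec2-1 yeast: add compound, measure growth, express inhibition versus vehicle-treated cultures.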

[3] = NCI Yeast Anticancer Drug Screen. Data for the sgs1 mgt1 strain (AID 161);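 also: 0% = growth of cultures given vehicle only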; settings: S. cerevisiae sgs1 mgt1 strain, active compounds read high
Summary of the method: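 Growth of a repair-deficient yeast mutant was monitored after compound treatment and expressed as inhibition relative to vehicle-treated cultures.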

[4] = NCI Yeast Anticancer Drug Screen. Data for the cln2 rad14 strain (AID 165);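 also: 0% = growth equal to vehicle treated cultures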; settings: S. cerevisiae cln2 rad14 strain, active compounds read high
Summary of the method: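 Yeast strain cln2 rad14, bearing defects in cell cycle control and DNA repair, serves as the test system; values reflect growth inhibition compared with vehicle.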

[5] = NCI Yeast Anticancer Drug Screen. Data for the bub3 strain (AID 167); settings: S. cerevisiae bub3 mutant strain, active compounds read high
Summary of the method: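 Compounds were applied to a genetically altered yeast strain carrying a cell-cycle control defect. Growth inhibition was scored against vehicle-treated controls.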

[6] = NCI Yeast Anticancer Drug Screen. Data for the mlh1 rad18 strain (AID 175); settings: S. cerevisiae mlh1 rad18 strain growth inhibition, active compounds read high
Summary of the method: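 Steps: expose repair-defective yeast to compound; measure growth; express inhibition against vehicle-treated controls.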

[7] = at 5.0 µM (retest, dose inferred, filed as 0.5)
[8] = at 50.0 µM (retest, dose inferred, filed as 5.0)

Measured: growth inhibition

C[N+](C)([O-])CCOc1cc2c(c3ccccc13)-c1ccccc1C2=O
active: [1]; at 50.0 µM 83.8%
inactive: [1]; [7] 1% | [1]; [8] 63% | [2]; [7] -1% | [2]; [8] 7% | [2]; at 50.0 µM -4.3% | [3]; [7] -4% | [3]; [8] 19% | [3]; at 50.0 µM -8.2% | [4]; [7] -5% | [4]; [8] 5% | [4]; at 50.0 µM 13% | [5]; [7] -5% | [5]; [8] 4% | [5]; at 50.0 µM 0.15% | [6]; [7] 1% | [6]; [8] 13% | [6]; at 50.0 µM 16.9%

CC(SCc1ccccc1)C(=O)O (centres undefined)
inactive: [1]; [7] -10% | [1]; [8] 10% | [1]; at 50.0 µM -9.25% | [2]; [7] 3% | [2]; [8] 7% | [2]; at 50.0 µM -29.8% | [3]; [7] -6% | [3]; [8] 3% | [3]; at 50.0 µM -35.9% | [4]; [7] 9% | [4]; [8] -1% | [5]; [7] -21% | [5]; [8] -2% | [5]; at 50.0 µM -18.6% | [6]; [7] -2% | [6]; [8] 44% | [6]; at 50.0 µM -44.5%
active: [4]; at 50.0 µM 73%

CCOC(=O)c1c(I)[nH]c(I)c1C
inactive: [1]; [7] -1% | [1]; [8] 11% | [1]; at 50.0 µM 30.3% | [2]; [7] 0% | [2]; [8] 5% | [2]; at 50.0 µM 10.2% | [3]; [7] -1% | [3]; [8] 14% | [3]; at 50.0 µM 22.2% | [4]; [7] -1% | [4]; [8] 3% | [4]; at 50.0 µM 10.6% | [5]; [7] 4% | [5]; [8] 3% | [5]; at 50.0 µM 38.5% | [6]; [7] 2% | [6]; [8] 9% | [6]; at 50.0 µM 42.3%

O=C(C(Oc1ccc(Cl)cc1)Oc1ccc(Cl)cc1)N(O)c1ccccc1OCc1ccccc1
active: [6]; at 50.0 µM 71.5%
inactive: [1]; [7] 14% | [1]; [8] 49% | [1]; at 50.0 µM 66.8% | [2]; [7] 3% | [2]; [8] 39% | [2]; at 50.0 µM 63% | [3]; [7] 18% | [3]; [8] 45% | [3]; at 50.0 µM 69.5% | [4]; [7] -13% | [4]; [8] 49% | [4]; at 50.0 µM 53.6% | [5]; [7] 6% | [5]; [8] 57% | [5]; at 50.0 µM 47.9% | [6]; [7] 11% | [6]; [8] 45%

Nc1ccc(/C=C/c2ccccc2)cc1
inactive: [1]; [7] 3% | [1]; [8] 61% | [2]; [7] -9% | [2]; [8] 33% | [3]; [7] -2% | [3]; [8] 47% | [4]; [7] -10% | [4]; [8] 45% | [5]; [7] -2% | [5]; [8] 44% | [6]; [7] 3%
active: [1]; at 50.0 µM 87.5% | [2]; at 50.0 µM 80.3% | [3]; at 50.0 µM 81.5% | [4]; at 50.0 µM 82.8% | [5]; at 50.0 µM 95.5% | [6]; [8] 73% | [6]; at 50.0 µM 94%

Cc1cc(Cl)c(O)c(-c2cc(-c3cccc([N+](=O)[O-])c3)c3c(N)[nH]c(=S)nc3n2)c1
inactive: [1]; [7] -6% | [1]; [8] 46% | [1]; at 50.0 µM 28.6% | [2]; [7] -6% | [2]; [8] 23% | [2]; at 50.0 µM 23.2% | [3]; [7] 3% | [3]; [8] 38% | [3]; at 50.0 µM 20.3% | [4]; [7] 12% | [4]; [8] 33% | [4]; at 50.0 µM 55% | [5]; [7] -5% | [5]; [8] 45% | [5]; at 50.0 µM -6.15% | [6]; [7] 5% | [6]; [8] 50% | [6]; at 50.0 µM 25.8%

CC(=O)n1nc2c(c1CC(C)C)C(=O)C(Nc1ccccc1)=CC2=O
active: [1]; [8] 100% | [1]; at 50.0 µM 77% | [2]; [8] 100% | [3]; [8] 100% | [3]; at 50.0 µM 80.2% | [4]; [8] 99% | [5]; [8] 99% | [6]; [8] 99% | [6]; at 50.0 µM 78.3%
inactive: [1]; [7] 1% | [2]; [7] 1% | [2]; at 50.0 µM 68.2% | [3]; [7] 1% | [4]; [7] 6% | [4]; at 50.0 µM 27.9% | [5]; [7] -2% | [5]; at 50.0 µM 23.2% | [6]; [7] 1%

O=C1OC(CCCl)(c2ccccc2)CC1CN1CCOCC1 (centres undefined)
active: [1]; [8] 81% | [1]; at 50.0 µM 70% | [2]; [8] 90% | [3]; [8] 75% | [5]; [8] 94% | [5]; at 50.0 µM 71.5% | [6]; [8] 91% | [6]; at 50.0 µM 73.6%
inactive: [1]; [7] 10% | [2]; [7] -10% | [2]; at 50.0 µM 57.9% | [3]; [7] -2% | [3]; at 50.0 µM 59% | [4]; [7] 15% | [4]; [8] 56% | [4]; at 50.0 µM 41.8% | [5]; [7] 30% | [6]; [7] -7%

S=C(N/N=C(/c1ccccc1)c1ccccn1)Nc1cccc(Cl)c1
inactive: [1]; [7] 48% | [1]; at 50.0 µM 2.05% | [2]; [7] 32% | [2]; at 50.0 µM 3.3% | [3]; [7] 24% | [3]; at 50.0 µM 41.6% | [4]; [7] 25% | [4]; at 50.0 µM 17.6% | [5]; [7] 40% | [5]; at 50.0 µM 20.1% | [6]; [7] 36% | [6]; at 50.0 µM 26.1%
active: [1]; [8] 88% | [2]; [8] 91% | [3]; [8] 88% | [4]; [8] 88% | [5]; [8] 85% | [6]; [8] 89%

C/C(=C\c1ccccc1)c1ccncc1
inactive: [1]; [7] -17% | [1]; [8] 48% | [1]; at 50.0 µM 64.7% | [2]; [7] 14% | [2]; [8] 12% | [2]; at 50.0 µM 44.2% | [3]; [7] -8% | [3]; [8] 51% | [3]; at 50.0 µM 65.6% | [4]; [7] -8% | [4]; [8] 21% | [4]; at 50.0 µM 35.9% | [5]; [7] -9% | [5]; [8] 48% | [5]; at 50.0 µM 45.8% | [6]; [7] -11% | [6]; [8] 24% | [6]; at 50.0 µM 54.9%

Cc1ccc(S(=O)(=O)NC(=O)CC2CCCCC2)cc1
inactive: [1]; [7] 14% | [2]; [7] 9% | [3]; [7] -9% | [4]; [7] -4% | [5]; [7] 17% | [6]; [7] 22%
active: [1]; [8] 89% | [1]; at 50.0 µM 91.2% | [2]; [8] 93% | [2]; at 50.0 µM 76.5% | [3]; [8] 94% | [3]; at 50.0 µM 79.1% | [4]; [8] 91% | [4]; at 50.0 µM 76.7% | [5]; [8] 94% | [5]; at 50.0 µM 79% | [6]; [8] 96% | [6]; at 50.0 µM 91.5%

O=C1C=C(Br)C(=O)C(Br)=C1
inactive: [1]; [7] 25% | [2]; [7] 21% | [3]; [7] 13% | [4]; [7] 28% | [4]; at 50.0 µM 25.7% | [5]; [7] 31% | [6]; [7] 40%
active: [1]; [8] 99% | [1]; at 50.0 µM 93.8% | [2]; [8] 99% | [2]; at 50.0 µM 99.6% | [3]; [8] 98% | [3]; at 50.0 µM 99.3% | [4]; [8] 86% | [5]; [8] 99% | [5]; at 50.0 µM 94.2% | [6]; [8] 99% | [6]; at 50.0 µM 97.5%

CC(=O)O/C=C\COC(C)=O
inactive: [1]; [7] 4% | [1]; [8] 4% | [2]; [7] 2% | [2]; [8] -2% | [2]; at 50.0 µM 47.8% | [3]; [7] 3% | [3]; [8] 2% | [3]; at 50.0 µM 42.5% | [4]; [7] 3% | [4]; [8] -2% | [4]; at 50.0 µM 33.5% | [5]; [7] 6% | [5]; [8] 1% | [6]; [7] 2% | [6]; [8] 6% | [6]; at 50.0 µM 39.3%
active: [1]; at 50.0 µM 79.8% | [5]; at 50.0 µM 86.3%
